Laboratory results published in PubChem BioAssay (NCI).
Values joined by “and” are separate entries in the source; they are usually repeats but may differ in a detail not shown here. Identical values can stand only once. About 83,000 compounds went through this panel and 20% of them were active in at least one assay; those are over-represented in the sample as a whole.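 96-well plates, one dose, 48 hours. Percent growth reported; active if below 10.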 Active and inactive are the calls of the source.

Columns and labels:
Assay in all cases: NCI-60 one-dose screen, 48 h (100 = growth as untreated, 0 = no growth, -100 = all killed)
Details in all cases: 10 µM unless noted
HCT-15 colon = system: HCT-15 colon
HT29 colon = system: HT29 colon
SNB-75 CNS = system: SNB-75 CNS
SNB-19 CNS = system: SNB-19 CNS
U251 CNS = system: U251 CNS
SK-MEL-5 melanoma = system: SK-MEL-5 melanoma
UACC-62 melanoma = system: UACC-62 melanoma
LOX IMVI melanoma = system: LOX IMVI melanoma
SK-MEL-28 melanoma = system: SK-MEL-28 melanoma
SK-MEL-2 melanoma = system: SK-MEL-2 melanoma
EKVX NSCLC = system: EKVX NSCLC
SN12C renal = system: SN12C renal
UO-31 renal = system: UO-31 renal
TK-10 renal = system: TK-10 renal
ACHN renal = system: ACHN renal
CAKI-1 renal = system: CAKI-1 renal
A498 renal = system: A498 renal
CCRF-CEM leukemia = system: CCRF-CEM leukemia
MOLT-4 leukemia = system: MOLT-4 leukemia
PC-3 prostate = system: PC-3 prostate

Measured: growth

CCN1CCN(CC(=O)Nc2nc3ccc(NCc4ccc(C)cc4)cc3s2)CC1
inactive: HT29 colon 14.5% | SNB-75 CNS 91.6% | SNB-19 CNS 81.6% | U251 CNS 60.2% | SK-MEL-5 melanoma 40.7% | SK-MEL-28 melanoma 53.4% | SK-MEL-2 melanoma 75.8% | EKVX NSCLC 72.6% | SN12C renal 63.3% | UO-31 renal 61.6% | TK-10 renal 93.6% | ACHN renal 85.6% | CAKI-1 renal 50.7% | A498 renal 94% | CCRF-CEM leukemia 55.8% | MOLT-4 leukemia 50.5%
active: HCT-15 colon 1.79% | UACC-62 melanoma -57.1% | LOX IMVI melanoma -42.4%

Cc1cc(N2CCCCC2)nc(NCc2cc(Nc3ccnc4cc(Cl)ccc34)ccc2F)n1
active: HCT-15 colon -55.1% | HT29 colon -58.4% | SNB-75 CNS -37.1% | U251 CNS -90.9% | SK-MEL-5 melanoma -96.3% | UACC-62 melanoma -80.7% | LOX IMVI melanoma -79.2% | SK-MEL-28 melanoma -73.8% | SK-MEL-2 melanoma -42.7% | SN12C renal -71% | UO-31 renal -46.9% | TK-10 renal -21.5% | ACHN renal -82% | A498 renal -17.3% | CCRF-CEM leukemia -19.2% | MOLT-4 leukemia -24.8%
inactive: SNB-19 CNS 40.9% | EKVX NSCLC 38.6% | CAKI-1 renal 19.1%

CN1CCN(c2ccc(/C=C/C(=O)c3ccc(O)cc3)cc2)CC1
inactive: HCT-15 colon 91.1% | HT29 colon 100% | SNB-75 CNS 85.6% | SNB-19 CNS 99.6% | U251 CNS 86.7% | SK-MEL-5 melanoma 94.1% | UACC-62 melanoma 92.7% | LOX IMVI melanoma 95.4% | SK-MEL-28 melanoma 98.8% | SK-MEL-2 melanoma 102% | EKVX NSCLC 83.7% | SN12C renal 94.1% | UO-31 renal 85.3% | TK-10 renal 122% | ACHN renal 105% | CAKI-1 renal 98.9% | A498 renal 82.9% | CCRF-CEM leukemia 102% | MOLT-4 leukemia 95%

COc1ccc(S(=O)(=O)Nc2cc(Sc3cccc4cccnc34)c(O)c3ccccc23)cc1
active: HT29 colon -37.8% | U251 CNS 4.81% | SK-MEL-5 melanoma -32.7% | UACC-62 melanoma -28.1% | LOX IMVI melanoma -55.8% | SK-MEL-28 melanoma -2.3% | SK-MEL-2 melanoma 5.09% | ACHN renal 7.43% | MOLT-4 leukemia -4.51%
inactive: HCT-15 colon 10.9% | SNB-75 CNS 62.5% | SNB-19 CNS 43% | EKVX NSCLC 36.7% | SN12C renal 17.2% | UO-31 renal 27.4% | TK-10 renal 23.4% | CAKI-1 renal 20% | A498 renal 65.2% | CCRF-CEM leukemia 13.4%

Nc1nc(Cl)nc2c1ncn2C1OC(CO)C(O)C1O (stereo not drawn)
active: CCRF-CEM leukemia 0.283% and -17% | MOLT-4 leukemia 2.75% and 3.08%
inactive: HCT-15 colon 60.8% and 68.4% | HT29 colon 105% and 87.7% | SNB-75 CNS 105% and 91.5% | SNB-19 CNS 52% and 53.5% | U251 CNS 74.6% and 64.1% | SK-MEL-5 melanoma 67.6% and 52.4% | UACC-62 melanoma 90.1% and 80.5% | LOX IMVI melanoma 88.7% and 66.6% | SK-MEL-28 melanoma 64.6% and 75.2% | SK-MEL-2 melanoma 82.9% | EKVX NSCLC 102% and 110% | SN12C renal 30.2% and 28.3% | UO-31 renal 25.1% and 13% | TK-10 renal 82.4% and 87.6% | ACHN renal 65.9% and 61.9% | CAKI-1 renal 25.9% and 41% | A498 renal 96.6%

Cc1ccc(/C=C(\C#N)c2cc3ccccc3[nH]2)cc1
inactive: HCT-15 colon 27.1% | HT29 colon 13% | SNB-75 CNS 54.1% | SNB-19 CNS 55.4% | U251 CNS 38% | SK-MEL-5 melanoma 52% | UACC-62 melanoma 22.7% | LOX IMVI melanoma 43.4% | SK-MEL-28 melanoma 72.1% | SK-MEL-2 melanoma 48.8% | EKVX NSCLC 74.7% | SN12C renal 50.3% | UO-31 renal 69.8% | TK-10 renal 82.6% | ACHN renal 85.6% | CAKI-1 renal 45.6% | A498 renal 57.2% | CCRF-CEM leukemia 46% | MOLT-4 leukemia 30.6%

CCOC(=O)C(=CCC(C)C)C(=O)OCC
inactive: HCT-15 colon 100% | HT29 colon 104% | SNB-75 CNS 93.1% | SNB-19 CNS 98.7% | U251 CNS 98.8% | PC-3 prostate 95.5% | SK-MEL-5 melanoma 103% | LOX IMVI melanoma 93.3% | SK-MEL-28 melanoma 107% | SK-MEL-2 melanoma 113% | EKVX NSCLC 112% | SN12C renal 90.5% | UO-31 renal 78.5% | TK-10 renal 121% | ACHN renal 103% | CAKI-1 renal 99.4% | A498 renal 76.2% | CCRF-CEM leukemia 108% | MOLT-4 leukemia 98.1%
